Results filed as inconclusive are left out. Some structures have more than one record in an assay (separate samples or runs), and their calls can disagree. Active and inactive are the calls of the source. Calls follow the shape of the dose curve; as a rule, active = well fitted inhibition curve with a large enough effect; inconclusive = small, poorly fitted or top-dose-only effect; inactive = no such curve, though single readings can be large or run the other way.
Molecular target: Cytochrome P450 2C9 (Homo sapiens) (UniProt P11712)
Assay: qHTS Assay for Inhibitors and Substrates of Cytochrome P450 2C9 (AID 883); also: nearly all actives have a fitted effect of over 60% in size
Details: recombinant CYP2C9, luciferin-H luminescence, 60 min; series mostly up to 11.4 µM; activity change, negative = inhibition: at the top concentration
In short: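 A luminogenic readout tracked human CYP2C9 (10nM) converting deoxyluciferin (100uM, at KM) in 25mM KPO4 during 60 min at 37C with regenerated NADPH. Values normalized to 57uM sulphaphenazole as complete inhibition.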
% is scaled to controls: 0 for no effect and ±100 for the full control effect; potency is read from the fitted curve at half-maximal effect.

Cytochrome P450 2C9 (Homo sapiens), sequence (P11712 whole entry, looked up): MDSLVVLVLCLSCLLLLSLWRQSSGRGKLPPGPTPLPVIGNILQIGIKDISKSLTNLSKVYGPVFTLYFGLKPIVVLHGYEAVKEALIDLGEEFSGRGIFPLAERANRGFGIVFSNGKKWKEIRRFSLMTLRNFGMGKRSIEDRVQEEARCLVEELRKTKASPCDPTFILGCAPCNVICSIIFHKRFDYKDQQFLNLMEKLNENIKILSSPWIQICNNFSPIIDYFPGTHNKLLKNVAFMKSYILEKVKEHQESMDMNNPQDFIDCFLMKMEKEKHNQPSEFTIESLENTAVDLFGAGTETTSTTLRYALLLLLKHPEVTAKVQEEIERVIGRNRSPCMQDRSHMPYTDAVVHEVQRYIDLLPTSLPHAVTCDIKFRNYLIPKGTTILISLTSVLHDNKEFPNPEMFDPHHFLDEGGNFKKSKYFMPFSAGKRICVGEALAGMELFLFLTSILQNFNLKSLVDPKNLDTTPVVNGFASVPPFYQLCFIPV

| SMILES | activity change, negative = inhibition | Potency |
| --- | --- | --- |
| COC(=O)NC(c1ccco1)[C@@]1(C(=O)OC)CCCC1=O (stereo not given in full) | 5.98% (inactive) | – |
| COC(=O)NC(c1cccc(C)c1)[C@@]1(C(=O)OC)CCCC1=O (stereo not given in full) | 5.89% (inactive) | – |
| COC(=O)NC(CC(C)=O)c1cccc(F)c1 (stereo not given) | 1.31% (inactive) | – |
| O=C1C=CC2(OCCCO2)C(Br)=C1 | 8.67% (inactive) | – |
| OCC1OC(C#Cc2ccccc2)C=CC1OCc1ccccc1 (stereo not given) | -23.5% (inactive) | – |
| C=CCC1C=CC(OC(=O)OCC)C(COC(=O)OCC)O1 (stereo not given) | -0.155% (inactive) | – |
| CC(C)CN1CCc2nc(-c3ccccc3)c3c(c2CC1)COC(C)C3 (stereo not given) | 6.58% (inactive) | – |
| CCOC(=O)CCCCC1=CC2=CC(=O)C(C)(O)C(=O)C2=CO1 (stereo not given) | 12.8% (inactive) | – |
| COC(=O)NC(CC(C)=O)c1cccs1 (stereo not given) | 4.71% (inactive) | – |
| COC(=O)NC(CC(C)=O)c1ccccc1 (stereo not given) | -12.7% (inactive) | – |
| CC(O)CCCCCCC/C=C/C=C/C(N)=O (stereo not given) | 16.3% (inactive) | – |
| COC(=O)NC(c1ccc2ccccc2c1)C(C(C)=O)C(=O)OC (stereo not given) | 44.3% (inactive) | – |
| CCOC(=O)OCC1OC(C#CC(C)(C)C)C=CC1OC(=O)OCC (stereo not given) | 2.25% (inactive) | – |
| CC12C=C(/C=C/c3ccc(F)cc3)C(C)(C1)C(c1ccc(F)cc1)CC2=O (stereo not given) | -24.9% (inactive) | – |
| CCN1C(C)=C(C(=O)OC)C(c2ccccc2)N2C(=O)[C@@]3(C(=O)OC)O[C@@]12C1C(=O)N(c2ccccc2)C(=O)C13 (stereo not given in full) | 26.6% (inactive) | – |
| CCOC(=O)[C@]1(C(NC(=O)OC)c2cccc(C)c2)CCCC1=O (stereo not given in full) | 11.3% (inactive) | – |
| CC(=O)OCC1OC(C#CC(C)(C)C)C=CC1OC(C)=O (stereo not given) | – | inactive |
| COc1ccc(OC)c(C2OCCC=CC2C)c1 (stereo not given) | 8.2% (inactive) | – |
| COC(=O)NC(CC(C)=O)c1ccc(F)cc1 (stereo not given) | 15.8% (inactive) | – |
| CCN1C(C)=C(C(=O)OC)C(c2ccccc2)N2C(=O)[C@@]3(C(=O)OC)O[C@@]12C1C(=O)N(C)C(=O)C13 (stereo not given in full) | -3.48% (inactive) | – |

| SMILES | activity change, negative = inhibition | Potency |
| --- | --- | --- |
| COC(=O)CC1=COC(O)C2C(CO)=CC[C@@H]12 (stereo not given in full) | 15.5% (inactive) | – |
| COC(=O)NC(c1cccc(F)c1)[C@@]1(C(=O)OC)CCCC1=O (stereo not given in full) | -1.89% (inactive) | – |
| CC(C)C(=O)NC(=O)C1CCCN1C(=O)/C=C/c1ccccc1 (stereo not given) | 23.4% (inactive) | – |
| COc1cccc(C2NC(C(=O)O)CCC2C)c1 (stereo not given) | 36.6% (inactive) | – |
| COC(=O)NC(CC(C)=O)c1ccc(Cl)cc1 (stereo not given) | -7.49% (inactive) | – |
| CC12C=C(/C=C/C=C/c3ccco3)C(C)(C1)C(/C=C/c1ccco1)CC2=O (stereo not given) | 1.27% (inactive) | – |
| CC1CCC2C(=O)N3CCCC3C(=O)N2C1c1ccc(Br)cc1 (stereo not given) | – | 631 nM (active) and inactive |
| CC1(C)Oc2cc3c(cc2O1)OC(C)(C)O3 | 1.44% (inactive) | – |
| COc1cc(C2c3[nH]c4ccccc4c3CC3C(=O)N4C(Cc5c([nH]c6ccccc56)C4c4cc(OC)c(OC)c(OC)c4)C(=O)N32)cc(OC)c1OC (stereo not given) | -7.67% (inactive) | – |
| COC1C(O)COC1/C=C/c1ccccc1 (stereo not given) | 26.3% (inactive) | – |
| COC(=O)NC(c1ccc(Cl)cc1)C(C(C)=O)C(=O)OC (stereo not given) | 42.1% (inactive) | – |
| COC(=O)NC(c1cccc(C)c1)[C@]1(C(C)=O)CCCC1=O (stereo not given in full) | 6.1% (inactive) | – |
| COC(=O)NC(CC(C)=O)c1cccc(C)c1 (stereo not given) | 2.9% (inactive) | – |
| CC(=O)OCC1OC(c2ccc(C(C)=O)cc2)C=CC1OC(C)=O (stereo not given) | 8.24% (inactive) | – |
| CCN1C(C)=C(C(=O)OC)C(c2ccccc2)N2C(=O)[C@](O)(C(=O)OC)CC(C(C)=O)=C12 (stereo not given in full) | 24.2% (inactive) | – |
| CCC(=O)[C@@]1(O)C(=O)N2C(=C3C(=O)OCCC31)N(Cc1ccccc1)C(C)=C(C(=O)OC)C2c1ccccc1 (stereo not given in full) | 21.8% (inactive) | – |
| CCOC(=O)OCC1OC(c2ccccc2)C=CC1Oc1ccc2oc(=O)cc(C)c2c1 (stereo not given) | 18.3% (inactive) | – |
| CCCc1cc2c(c(=O)o1)C(O)C1OC1C2=O (stereo not given) | -21.1% (inactive) | – |
| CC1CCC(C(=O)O)NC1c1cccc(N2CCCC2=O)c1 (stereo not given) | 2.12% (inactive) | – |
| Cc1cc(=O)oc2cc(OC3C=CC(C#CC(C)(C)C)OC3CO)ccc12 (stereo not given) | 102% (inactive) | – |

— PubChem BioAssay (NCATS)
